# Records with an inconclusive call do not appear. A call without a number means that no potency is given here. Activity calls are given as the source filed them. The call rests on the fitted dose curve; in most records, active means well fitted inhibition curve with a large enough effect; inconclusive means small, poorly fitted or top-dose-only effect; inactive means flat fitted curve, though single readings scatter.
# Test system: TAB109
# Experiment: qHTS profiling for inhibitors of Plasmodium falciparum proliferation (AID 504749); further: nearly all actives have a fitted effect of over 60% in size
# Settings: P. falciparum in erythrocytes, SYBR Green DNA, 72 h; series mostly up to 28.7 µM
# In short: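 Infected RBCs, 0.3% parasitemia/2.5% Hct final; cpd 72 h, 37 C, 5% CO2; lysis buffer with saponin/triton/SYBR Green I, o/n RT dark; FI 485/535; norm. to artemisinin (0.29 uM) and DMSO.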
# Potency means the concentration at half of the fitted maximal effect.
row,Compound,Potency
1,C#C[C@]1(OC(C)=O)CC[C@H]2[C@@H]3CCC4=C[C@@H](OC(C)=O)CC[C@@H]4[C@H]3CC[C@@]21C,inactive
2,CCCn1c(=O)[nH]c(=O)c2[nH]cnc21,inactive
3,CC(O)C(=O)O (stereo unspecified),inactive
4,O=C(OCCOCCO)c1ccccc1Nc1cccc(C(F)(F)F)c1,inactive
5,c1ccc(-c2ccc(C(c3ccccc3)n3ccnc3)cc2)cc1 (stereo unspecified),8.91 µM (active)
6,Cc1cccn2c(=O)c(-c3nnn[nH]3)cnc12,inactive
7,NCCc1ccn[nH]1,inactive
8,O=C1OC(c2ccc(O)cc2)(c2ccc(O)cc2)c2ccccc21,inactive
9,CN1C(CCl)Nc2cc(Cl)c(S(N)(=O)=O)cc2S1(=O)=O (stereo unspecified),inactive
10,COc1cc(C(=S)N2CCOCC2)cc(OC)c1OC,inactive
11,C[C@H]1[C@H](NC(=O)/C(=N/OC(C)(C)C(=O)O)c2csc(N)n2)C(=O)N1S(=O)(=O)O (stereo in doubt),inactive
12,NCCCC[C@H](N[C@@H](CCc1ccccc1)C(=O)O)C(=O)N1CCC[C@H]1C(=O)O,inactive
13,CC(C)(CO)[C@@H](O)C(=O)NCCCO,inactive
14,Cc1ccnc(NS(=O)(=O)c2ccc(N)cc2)n1,inactive
15,CNCCC(Oc1ccccc1C)c1ccccc1 (stereo unspecified),inactive
16,Nc1ccc(C(=O)O)cc1,inactive
